Tests used:
Experiment in all cases: PBM binding z-score (relative to random genomic background probes); higher = stronger binding; sequences stand for … in GC…GCGATTGACAGCGTAGAATGAAGG
[1] = test system: PPARg:RXRa DBDmut IVT, anti-RXR (DBD mutation: RXRa K156A/R161A, NR concentration 270 nM, RXRa partner concentration 90 nM)
Procedure, shortened: (§1)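 Binding z-scores take random background probes as their reference. They come from custom Agilent 4×180K protein-binding microarrays incubated 1 h with ligand-free nuclear receptor dimers, with antibodies against each partner (one per run) detecting binding. Scanned fluorescence was regression-normalized.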

[2] = test system: PPARg:RXRa IVT, anti-PPARg (NR concentration 270 nM, RXRa partner concentration 90 nM)
Procedure, shortened: as §1

[3] = test system: PPARg DBDmut:RXRa IVT, anti-PPARg (DBD mutation: PPARg1 K132A/R137A, NR concentration 270 nM, RXRa partner concentration 90 nM)
Procedure, shortened: as §1

[4] = test system: PPARg DBDmut IVT, anti-PPARg (DBD mutation: PPARg1 K132A/R137A, NR concentration 270 nM)
Procedure, shortened: as §1

[5] = test system: PPARg homodimer (NR concentration 180 nM)
Procedure, shortened: as §1

[6] = test system: PXR:RXRa (NR concentration 270 nM, RXRa partner concentration 90 nM)
Procedure, shortened: as §1

[7] = test system: PXR homodimer (NR concentration 270 nM)
Procedure, shortened: as §1

[8] = test system: RARa:RXR (NR concentration 270 nM, RXRa partner concentration 90 nM)
Procedure, shortened: as §1

[9] = test system: RARa homodimer (NR concentration 270 nM)
Procedure, shortened: as §1

[10] = test system: RARb:RXRa (NR concentration 270 nM, RXRa partner concentration 90 nM)
Procedure, shortened: as §1

[11] = test system: RARb homodimer (NR concentration 270 nM)
Procedure, shortened: as §1

[12] = test system: RARg:RXRa (NR concentration 270 nM, RXRa partner concentration 90 nM)
Procedure, shortened: as §1

[13] = test system: RARg homodimer (NR concentration 270 nM)
Procedure, shortened: as §1

[14] = test system: RXRa DBDmut IVT, anti-RXR (DBD mutation: RXRa K156A/R161A, NR concentration 90 nM)
Procedure, shortened: as §1

[15] = test system: RXRa homodimer (NR concentration 180 nM)
Procedure, shortened: as §1

[16] = test system: THRa:RXRa (NR concentration 90 nM, RXRa partner concentration 90 nM)
Procedure, shortened: as §1

[17] = test system: THRa homodimer (NR concentration 90 nM)
Procedure, shortened: as §1

[18] = test system: VDR homodimer (NR concentration 270 nM)
Procedure, shortened: as §1

Row | Sequence | PBM binding z-score [1] | PBM binding z-score [2] | PBM binding z-score [3] | PBM binding z-score [4] | PBM binding z-score [5] | PBM binding z-score [6] | PBM binding z-score [7] | PBM binding z-score [8] | PBM binding z-score [9] | PBM binding z-score [10] | PBM binding z-score [11] | PBM binding z-score [12] | PBM binding z-score [13] | PBM binding z-score [14] | PBM binding z-score [15] | PBM binding z-score [16] | PBM binding z-score [17] | PBM binding z-score [18]
1 | ACAGATAGGTGAGTGAAGGTAACTCAGCTGGACG | 1.53 | 1.14 | 0.306 | -0.218 | 0.357 | -0.303 | -0.159 | 0.0919 | -0.566 | 0.558 | 0.126 | 0.246 | 0.547 | -0.347 | 0.347 | 1.65 | -0.341 | -0.149
2 | CCTTACGGGTCACTCCACGTTATAGCATCGGAGT | 2.55 | 3.09 | 0.675 | 0.232 | 2.03 | 2.39 | 0.155 | 3.01 | 0.911 | 3.44 | 2.58 | 4.04 | 4.01 | 1.41 | 4.01 | 1.88 | 0.13 | 1.23
3 | CCAGACAGGTGAAAGGTATCTCAGTCTGGTACGC | 2.04 | 1.9 | 0.166 | -0.382 | 0.656 | 0.00827 | -0.341 | 0.664 | -0.422 | 0.68 | 0.311 | 0.551 | 0.554 | 0.109 | 0.972 | 0.0736 | -0.151 | -0.194
4 | CAGCCTAGGTCAGGGCCGGTATAGGAGGAACGTT | 0.942 | 1.52 | -0.778 | -1.19 | 0.324 | 0.229 | -0.999 | 0.69 | -0.753 | 3.33 | 2.41 | 3.04 | 3.86 | -0.785 | 1.56 | 1.88 | 0.2 | -0.454
5 | CCGACTGGGGCTAGGTTACCATAACGCACAGCCA | 0.166 | 0.0447 | -1.21 | -1.97 | -0.278 | -0.509 | -0.572 | -0.318 | -0.21 | 0.392 | 0.542 | 0.00576 | 0.24 | -0.639 | 0.166 | 0.173 | -0.0667 | -0.608
6 | AGTCAAAGTTCACTAGGTACCGTAAGATTCAGCT | 1.61 | 3.48 | 1.07 | 0.221 | 2.63 | 4.09 | 3.98 | 2.9 | 1.09 | 4.74 | 3.6 | 4.92 | 5.92 | 4.36 | 3.75 | 1.65 | -0.132 | 3.97
7 | TCTAGGAGGCCAGAGGGTCACTCAAGAGGTACGG | 1.84 | 1.03 | -0.0331 | -0.364 | 0.662 | 1.42 | -0.35 | 2.08 | -0.215 | 2.58 | 3.01 | 3.09 | 2.32 | 0.451 | 2.66 | 1.7 | 0.0241 | 0.313
8 | CGAACTAGGTCATCCACGACAGTGAATACATTGA | 7.98 | 8.15 | 5.88 | 5.31 | 2.72 | 1.59 | 0.311 | 2.59 | 0.664 | 3.87 | 2.85 | 3.96 | 4.77 | 2.28 | 2.9 | 2.79 | 1.22 | 1.44
9 | GGAACGAGCGCAAGTTGATAGCAGAGTTTGATGG | -0.621 | -0.838 | -2.04 | -1.98 | -1.77 | -0.63 | -0.349 | -1.15 | -1.13 | -0.612 | -0.846 | -0.499 | -0.47 | 0.0943 | -0.499 | -1.01 | -0.971 | -0.311
10 | TCTTGGAGATCAGCAGGTTAAGAAAGCTGGCCAA | 1.35 | -0.4 | -0.469 | -0.467 | -0.281 | 0.203 | -0.366 | 0.266 | 0.00806 | 0.0526 | -0.0506 | -0.0345 | -0.56 | 0.285 | 0.182 | 0.0283 | -0.695 | -0.225
11 | TCTTGTAGATCAAAGGTTAGGAAAGCCGAAGCCT | 2.13 | 3.42 | 0.503 | 0.103 | 1.92 | 1.04 | -0.482 | 2.02 | 0.262 | 1.4 | 0.876 | 0.902 | 0.458 | 0.579 | 2.08 | 0.654 | -0.709 | -0.493
12 | GTACCGAGGTGAATAGGTCGTTGATGAGTAGGCG | 1.68 | 2.73 | -0.652 | -0.0941 | 1.09 | 0.905 | -0.18 | 2.02 | -0.153 | 2.03 | 1.73 | 2.95 | 1.64 | -0.0161 | 2.11 | 2.15 | 0.482 | 0.202
13 | TCATATAGGTAAAGGTGGAAGTCGAACGATATGA | 3.45 | 2.86 | 1.27 | 1.48 | 0.634 | 0.357 | 0.267 | 0.637 | 0.638 | 0.387 | 0.0636 | 0.544 | 0.404 | 1.02 | 0.958 | -0.14 | -0.387 | 0.109
14 | CGTCCAAGGTGAAGGTCAGTGAAAGAGACTCGAA | 1.92 | 2.94 | -0.298 | -0.465 | 0.911 | 1.43 | -0.222 | 2.11 | 0.387 | 3.93 | 3.4 | 3.39 | 3.88 | 0.585 | 2.36 | 2.71 | 0.956 | 0.389
15 | CCGACTGGTGCAAGGTTACCATAACGCACAGCCA | -0.528 | -0.0659 | -0.402 | -0.928 | 0.54 | 0.357 | -0.288 | 0.554 | 0.0426 | 0.894 | 0.979 | 0.462 | 0.421 | 0.0825 | 0.899 | 1.08 | 0.473 | 0.112

Source: the supplement of paper PMC6555819
